# Screening results: PubChem, National Center for Advancing Translational Sciences (NCATS)
# 3T3 cytotox: NIH 3T3 cell cytotoxicity; NIH 3T3 viability, CellTiter-Glo ATP luminescence, 48-72 h; Potency, µM (series often up to 96.7 µM), inactives show top-dose activity change, negative = cytotoxicity, hits mostly inhibitors; actives 4.3% (n = 94,000); note: potency is the fitted concentration of half-maximal effect; nearly all actives have a fitted effect of over 55% in size
#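 First NIH 3T3 cells are plated at 400 cells/well; next compound is pinned in; then plates incubate 48 or 72 hr at 37 °C; finally CellTiter-Glo is added and luminescence read after 10 min.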
# HEK293 tox: HEK 293 cell cytotoxicity | Potency, µM (highest dose often 115 µM), for inactives: at the highest dose activity change, negative = cytotoxicity, most hits filed as inhibitors | AID 1345083 | HEK 293 viability, ATP luminescence (CellTiter-Glo), 48-72 h | actives 6.6% (n = 94,000); note: potency is the fitted concentration of half-maximal effect; nearly all actives have a fitted effect of over 60% in size
#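 Cells seeded first (HEK 293, 250 cells/well), then compound added by pintool. Incubation ran 48 or 72 hr at 37 degree Celsius. CellTiter-Glo was added and luminescence imaged after 10 min at room temperature.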
# IP6K1 inh: IP6K1 kinase inhibition; IP6K1 kinase, ADP-Glo luminescence, 2 h; stronger effect = lower value; actives 0.81% (n = 140,000); AID 1645851; Q92551; activity change, % (series mostly up to about 58 µM); in the data active = activity change below about -25%
#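 ADP-Glo luminescence measures ADP made by human IP6K1 during a 2 h RT reaction with ATP/IP6 (mix at 1.3 mM/130 uM); top library doses 57.5 and 19.1 uM final.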
# SNCA expr inh: reduces expression of the alpha-synuclein gene. HEK-293 SNCA-luciferase knock-in, luminescence, 24 h. Potency, µM (titrated, usually from 57.2 µM), without a hit: at the highest dose activity change, negative = inhibition, usual class: inhibitors. actives 0.17% (n = 140,000);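 note: potency is the fitted concentration of half-maximal effect; plate controls were DMSO cells for no effect and cell-free wells for full effect; nearly all actives have a fitted effect of over 45% in size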
# HEK293 viab: counter-screen for SNCA expression inhibitors: cell viability; HEK-293-SNCA-luc viability, GF-AFC fluorescence, 24 h; Potency, µM (highest dose often 57.1 µM), inactives show at the top dose activity change, negative = cytotoxicity, usual class: cytotoxic; actives 0.12% (n = 150,000); AID 1671193;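 note: potency is the fitted concentration of half-maximal effect; 0% = DMSO-treated cells and -100% = medium-only wells without cells; nearly all actives have a fitted effect of over 30% in size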
#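 Cytotoxicity counterscreen: after 24 h compound treatment of genome-edited SNCA-luciferase HEK-293 cells, live-cell protease substrate GF-AFC read by fluorescence after 30 min; activity scaled between DMSO (0%) and medium-only (-100%), curves Hill-fitted.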
# Luciferase inh: blocks purified firefly luciferase enzyme activity; purified P. pyralis luciferase, luminescence, biochemical; Potency, µM (titrated, usually from 115 µM), actives largely listed as inhibitors; P08659; actives 2.5% (n = 76,000); note: potency is the fitted concentration of half-maximal effect; nearly all actives have a fitted effect of over 65% in size
# Target sequence (P08659 whole entry, looked up): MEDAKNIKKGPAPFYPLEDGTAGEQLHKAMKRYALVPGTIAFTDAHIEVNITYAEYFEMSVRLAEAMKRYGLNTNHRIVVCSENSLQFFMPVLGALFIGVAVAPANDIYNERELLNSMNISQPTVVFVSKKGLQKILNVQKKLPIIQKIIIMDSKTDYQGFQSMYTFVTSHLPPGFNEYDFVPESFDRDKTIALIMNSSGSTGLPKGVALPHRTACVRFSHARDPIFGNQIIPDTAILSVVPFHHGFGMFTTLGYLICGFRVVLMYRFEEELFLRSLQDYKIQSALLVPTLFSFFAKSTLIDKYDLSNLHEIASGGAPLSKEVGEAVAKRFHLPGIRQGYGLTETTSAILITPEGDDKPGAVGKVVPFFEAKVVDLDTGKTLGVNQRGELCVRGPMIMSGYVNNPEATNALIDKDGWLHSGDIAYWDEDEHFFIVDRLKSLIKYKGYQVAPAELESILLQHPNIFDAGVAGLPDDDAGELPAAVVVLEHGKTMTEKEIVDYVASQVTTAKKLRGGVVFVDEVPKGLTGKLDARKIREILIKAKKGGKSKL
#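 Inhibitors were tested against purified firefly luciferase in a biochemical, low-substrate format (both substrates at 10uM) and luminescence measured with a CCD imager.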
# An asterisk follows results filed as active; i = inactive; ? = inconclusive; / = no result given; ! = repeats disagree; [ ] = remark or other dose. Most compounds without a hit are left out; they make up all but 7.3% or so of the library. Unless noted, calls come from the whole dose curve; as a rule, active = well fitted curve in the direction sought with a large enough effect; inconclusive = small, poorly fitted or top-dose-only effect, or another doubt; inactive = no such curve, though single readings can be large; an effect the other way counts as inactive or inconclusive. Unless noted, % is set by controls: 0 for no effect and ±100 for the full control effect.
SMILES,3T3 cytotox,HEK293 tox,IP6K1 inh,SNCA expr inh,HEK293 viab,Luciferase inh
CCC(CC)c1cc([C@H]2CN3CC[C@H]2C[C@@H]3CNC(=O)Nc2ccc(C(C)=O)cc2)nc(-c2ccncc2)n1,18µM*,25µM*,-1,7%,-23%,i
CCOC(=O)[C@H]1CN(C(=O)CCc2ccccc2)[C@]2(C)C(=O)N(CC3CC3)c3ccccc3[C@H]12,?,?,-19,-6%[25.6 µM],3%[23.9 µM],/
COc1cc2c(cc1OCc1ccccc1)NC(=O)C21CCN(C(C)=O)CC1,40µM*,?,-6,60%[87.6 µM],5%[87.6 µM],?
CCOC(=O)[C@H]1CN(C(=O)c2ccno2)[C@]2(C)C(=O)N(CC3CC3)c3ccccc3[C@H]12,-31%[46.1 µM],?,6,-30%[25.6 µM],?,/
COc1ccc(-c2cc([C@H]3CN4CC[C@H]3C[C@@H]4COC(=O)Nc3ccccc3)n(C)n2)cc1,20µM*,?,10,-28%,2%,i
O=C1NCCCCCCN(Cc2ccncc2)[C@@H]2CN(C(=O)COc3ccc(F)cc3)CC[C@@H]12,35µM*,-5%,1,?,-18%,i
COc1cccc([C@@H]2CCN(Cc3cc4ccccc4n(C)c3=O)C[C@H]2O)c1,?,?,-12,0%,-2%,i
CCOC(=O)[C@H]1CN(C(=O)NC2CCCC2)[C@]2(C)C(=O)N(CC3CC3)c3ccccc3[C@H]12,?,32µM*,-17,-19%[25.6 µM],4%[23.9 µM],/
CCOC(=O)[C@H]1CN(C(=O)c2ccc(OC)c(OC)c2)[C@]2(C)C(=O)N(CC3CC3)c3ccccc3[C@H]12,?,?,-1,/,/,/
CCc1[nH]c2ccc(OC)cc2c1CCN(C)C,/,/,0,/,-17%,/
COc1ccc2c(c1OC)CN1CCc3cc4c(cc3C1C2)OCO4 (centres undefined),/,/,14,3µM*!,?,/
CSc1cccc(NC(=O)NC[C@H]2C[C@@H]3CCN2C[C@@H]3CN(C)c2ccccc2)c1,32µM*,25µM*,-7,?,?,?
COc1cc2c(cc1Oc1ccccc1)NC(=O)C21CCN(Cc2cccc(O)c2)CC1,22µM*,?,-15,?,?,i
CCNC(=O)NC[C@H]1C[C@@H]2CCN1C[C@@H]2c1cc(-c2ccc3ccccc3c2)nn1C,32µM*,40µM*,-7,-9%[87.6 µM],?,i
Cc1ccc(C(=O)N2[C@H]3CC[C@@H]2c2cnc(-c4ccc(F)cc4)nc2C3)cn1,-26%,?,1,-6%,1%,i
COc1ccc(-c2cc([C@H]3CN4CC[C@H]3C[C@@H]4CNC(=O)Nc3ccccc3)n(C)n2)cc1OC,?,?,-13,43%,5%,i
COc1cncc(CN2CCC3(CC2)C(=O)Nc2cc(Oc4ccccc4)c(OC)cc23)c1,?,35µM*,-6,-20%,?,i
CCC(CC)c1cc([C@H]2CN3CC[C@H]2C[C@@H]3CNC(=O)COC)nc(-c2ccncc2)n1,?,-14%,13,-9%,4%,i
O=C(NC[C@H]1C[C@@H]2CCN1C[C@@H]2CN1CCC(Cc2ccccc2)CC1)c1ccc(C(F)(F)F)cc1,?,79µM*,3,-8%,2%,i
CS(=O)(=O)N1C[C@@H]2C[C@H](C1)c1ccc(NC(=O)c3ccncc3)c(=O)n1C2,?,i,-6,1%[87.6 µM],2%[87.6 µM],i
Cn1nc(-c2ccccc2)cc1[C@H]1CN2CC[C@H]1C[C@@H]2CNC(=O)Nc1ccccc1,50µM*,50µM*,3,-8%[87.6 µM],-4%[87.6 µM],i
CC[C@H]1CN2CC[C@H]1C[C@@H]2CNCc1ccc(C(F)(F)F)cc1,89µM*,?,3,14%[87.6 µM],-1%[87.6 µM],i
C#CCN1C(=O)[C@@H]2[C@H](c3ccccc31)[C@@H](C(=O)OCC)[C@@H](c1ccccc1)N2C(=O)C(=O)OCC,?,?,-2,/,/,/
Cn1nc(-c2ccccc2)cc1[C@H]1CN2CC[C@H]1C[C@@H]2CNC(=O)Nc1cccc(C#N)c1,-21%,-28%,-8,2%,-1%,i
N#CC1(c2ccccc2)CCN(C(=O)c2ccc3nccn3c2)CC1,-26%,-14%,-10,6%,-1%,i
SMILES,3T3 cytotox,HEK293 tox,IP6K1 inh,SNCA expr inh,HEK293 viab,Luciferase inh
COc1cc2c(cc1CCc1ccccc1)N(C(=O)c1c[nH]c3ccccc13)CC21CCN(C(C)=O)CC1,22µM*,25µM*,-10,?,-23%,i
CC(C)NC(=O)[C@H]1CN2CCC1C[C@@H]2Cn1cc(CN(C)Cc2ccccc2)nn1 (some centres undefined),-19%[174 µM],i,2,-5%[87.6 µM],-3%[87.6 µM],i
COc1cc2c(cc1Oc1ccccc1)NC(=O)C21CCN(C(=O)c2scnc2C)CC1,?,45µM*,-7,14%,-8%,i
CCOC(=O)[C@H]1CN(C(=O)c2ccc(C)cc2)[C@]2(C)C(=O)N(CCOC)c3ccccc3[C@H]12,?,-12%,2,/,/,/
c1cc(CC2CN3CCCC3CN2)cs1 (centres undefined),i,i,-13,29%[87.6 µM],2%[87.6 µM],/
CC[C@H]1CN2CC[C@H]1C[C@@H]2CNCc1ccc(-c2ccccc2)cc1,28µM*,25µM*,-13,-14%[87.6 µM],?,i
COc1ccc(-c2cc([C@H]3CN4CC[C@H]3C[C@@H]4CNC(=O)c3ccc(N(C)C)cc3)n(C)n2)cc1,?,22µM*,-4,-15%,-3%,i
C=C[C@H]1CN2CC[C@H]1C[C@@H]2CNC(=O)Nc1ccc(OC(F)(F)F)cc1,?,-12%[172 µM],11,?,0%[87.6 µM],i
COc1ccc(CN(Cc2ccc(OC)cc2)C[C@H]2C[C@@H]3CCN2C[C@@H]3c2cc(C3CCCC3)nn2C)cc1,20µM*,25µM*,-12,?,-19%,i
Cn1nc(-c2ccccc2)cc1[C@H]1CN2CC[C@H]1C[C@@H]2CNC(=O)NCc1ccccc1,100µM*,?,-13,-3%[87.6 µM],3%[87.6 µM],i
Cn1nc(C2CCCCC2)cc1[C@H]1CN2CC[C@H]1C[C@@H]2CNC(=O)c1cccs1,?,100µM*,-13,30%[87.6 µM],-8%[87.6 µM],i
CC[C@H]1CN2CC[C@H]1C[C@@H]2CNC(=O)Nc1cccc(SC)c1,-22%[174 µM],-24%[172 µM],-1,7%[87.6 µM],0%[87.6 µM],i
Cc1ccccc1C(=O)N1CCC2(CC1)NCc1ccccc1-n1ccnc12,?,-23%,34,5%,7%,i
CC[C@H]1CN2CC[C@H]1C[C@@H]2CNCc1ccc(OC)cc1,-24%[230 µM],?,-4,-12%[87.6 µM],-3%[87.6 µM],i
O=C(Nc1ccc2n(c1=O)C[C@H]1C[C@@H]2CN(C(=O)NC2CCCCC2)C1)c1ccco1,89µM*,-13%[172 µM],-9,11%[87.6 µM],-27%[87.6 µM],i
CSc1cccc(NC(=O)NC[C@H]2C[C@@H]3CCN2C[C@@H]3CN(C)Cc2ccccc2)c1,22µM*,28µM*,-8,-1%,2%,i
